{"source": "PubChem BioAssay (NCI)", "note": "The panel holds about 83,000 compounds, 20% with a hit somewhere; the sample as a whole holds those more often.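 A percent growth of 40 corresponds to 60% growth inhibition; 0 means no net growth; -100 means all cells died. Active threshold: below 10.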 Active and inactive are the calls of the source."}
{"test_system": "MDA-MB-468 breast", "test": "NCI-60 one-dose screen, 48 h (100 = growth as untreated, 0 = no growth, -100 = all killed)", "conditions": "10 µM unless noted"}
{"smiles": "Nc1ccc(SSc2ccc(N)cc2)cc1", "growth": "101% (inactive)"}
{"smiles": "CCOc1ccccc1Cn1ccnc1CCc1c(Cl)c(O)cc(O)c1C(=O)OC", "growth": "106% (inactive)"}
{"smiles": "CN1CCN(Cc2ccc(NC(=O)c3cncc(C#Cc4nc(N)nc5[nH]ncc45)c3)cc2C(F)(F)F)CC1", "growth": "35.1% (inactive)"}
